Bioassay records from PubChem.
GluA2 TARP mod – modulates AMPAR-stargazin complexes; O88602+P19491; HEK293 GluA2+stargazin, membrane potential dye (FDSS), glutamate EC50; hits were called plate by plate, in both directions; calls only at 30 µM; 40,000 tested, 3.5% active; AID 1259245;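 active = any of four per-well response measures lying three or more SD from its plate-wide compound average, in either direction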
GIRK2 activator – Activators of human GIRK2-containing channels | activation (% efficacy), % for hits at 37.5 µM | HEK293 GIRK2/NPY4 cells, thallium flux fluorescence | AID 1259324 | 34,000 tested, under 10 active;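 active = primary screen hit, no activity in plain HEK293 cells, and in GIRK2-only cells above 5% efficacy rising with concentration; inactive = the rest, including fluorescent compounds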;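 also: efficacy is normalized control-subtracted fluorescence 15 s after thallium addition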
Target sequence (P48051 whole entry, looked up): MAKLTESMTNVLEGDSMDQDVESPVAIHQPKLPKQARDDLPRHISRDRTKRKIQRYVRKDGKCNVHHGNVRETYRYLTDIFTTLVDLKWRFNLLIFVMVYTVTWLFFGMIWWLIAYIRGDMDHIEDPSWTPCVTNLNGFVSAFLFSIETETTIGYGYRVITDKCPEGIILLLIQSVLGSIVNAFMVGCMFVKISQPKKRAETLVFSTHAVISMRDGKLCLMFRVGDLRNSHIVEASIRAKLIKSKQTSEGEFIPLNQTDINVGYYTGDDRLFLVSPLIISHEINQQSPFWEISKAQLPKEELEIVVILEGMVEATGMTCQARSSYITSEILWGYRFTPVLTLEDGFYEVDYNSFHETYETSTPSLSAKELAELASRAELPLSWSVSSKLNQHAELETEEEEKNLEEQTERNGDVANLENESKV
The depositor's hits bear a star. This is one part of a sample in which hits are shown more often than they occur.

What do the screens show for `CS(=O)(=O)N1CCCC(C(=O)Nc2c3c(nn2-c2nc4ccccc4s2)CCC3)C1` (stereo not drawn)?
GluA2 TARP mod: inactive; GIRK2 activator: inactive

How did CCOc1ccc(-n2c(C)c(C)n3c4c(=O)n(CCN5CCCCC5)c(=O)n(C)c4nc23)cc1 do in these assays?
GluA2 TARP mod: inactive

What do the screens show for `Cc1ccc(S(=O)(=O)CCCC(=O)Nc2nc(-c3cc([N+](=O)[O-])cs3)cs2)cc1`?
GluA2 TARP mod: active; GIRK2 activator: inactive

What do the screens show for `Cc1ccc(OCC(O)Cn2c(N3CCN(C)CC3)nc3c2c(=O)n(C)c(=O)n3C)cc1C` (stereo not drawn)?
GluA2 TARP mod: active

How did CC(=O)Nc1ccc(NC(=O)C(=O)NCC(c2cccn2C)N(C)C)cc1 (stereo not drawn) do in these assays?
GluA2 TARP mod: inactive; GIRK2 activator: inactive

What do the screens show for `CCOC(=O)c1c(NC(=O)COc2ccc(Cl)cc2)sc2c1CCN(Cc1ccccc1)C2`?
GluA2 TARP mod: active

What do the screens show for `COCCn1c(N2CCN(C/C=C\c3ccccc3)CC2)nc2c1c(=O)[nH]c(=O)n2C`?
GluA2 TARP mod: inactive

How did CCOc1ccc(S(=O)(=O)N(CCc2ccccc2)Cc2ccccn2)cc1F do in these assays?
GluA2 TARP mod: inactive; GIRK2 activator: inactive

How did O=C(Cn1nc(S(=O)(=O)c2ccccc2)ccc1=O)Nc1ccc(Cl)cc1 do in these assays?
GluA2 TARP mod: active; GIRK2 activator: inactive

Results for CCOC(=O)C(C)Sc1nnc(N2CCN(c3ccc(F)cc3)CC2)s1 (stereo not drawn) ?
GluA2 TARP mod: inactive; GIRK2 activator: inactive

What do the screens show for `COCCn1c(SCc2ccc(C(F)(F)F)cc2)nnc1-c1cn(C)nc1OC`?
GluA2 TARP mod: active; GIRK2 activator: inactive

Results for COc1ccc(S(=O)(=O)Nc2nc3ccccc3nc2NCCC2=CCCCC2)cc1 ?
GluA2 TARP mod: inactive

Results for CCOCCn1c(=O)c2c(nc(-n3nc(C)cc3C)n2Cc2ccc(F)cc2)n(C)c1=O ?
GluA2 TARP mod: inactive; GIRK2 activator: inactive

What do the screens show for `O=C(NCC(O)(c1ccccc1)C(F)(F)F)C1COc2ccccc2O1` (stereo not drawn)?
GluA2 TARP mod: inactive; GIRK2 activator: inactive

Results for Cc1cccc(-c2nc3c(c(SCC(=O)N(C)C)n2)CCCC3)c1 ?
GluA2 TARP mod: inactive; GIRK2 activator: inactive

What do the screens show for `O=C(NCc1ccsc1)c1ccc2c(c1)OCO2`?
GluA2 TARP mod: inactive; GIRK2 activator: inactive

How did O=C(Nc1ccc([N+](=O)[O-])cc1)C(=O)N1CCN(c2ccc(F)cc2)CC1 do in these assays?
GluA2 TARP mod: active

Results for Cc1nc(N2CCCCC2)cc(N2CCN(C(=O)c3ncccn3)CC2)n1 ?
GluA2 TARP mod: inactive; GIRK2 activator: inactive

Results for Cc1ccc(C(=O)Nc2nnc(-c3cccs3)o2)cc1 ?
GluA2 TARP mod: inactive

How did COc1ccccc1NC(=O)N1CCC(CNS(=O)(=O)c2ccc(Br)s2)CC1 do in these assays?
GIRK2 activator: inactive

What do the screens show for `CCOc1ccc2ccccc2c1C(=O)NCC(O)Cc1ccccc1` (stereo not drawn)?
GluA2 TARP mod: active; GIRK2 activator: inactive

How did Cn1c(=O)c2c(nc3n(CCN4CCOCC4)c(-c4ccccc4)cn23)n(C)c1=O do in these assays?
GluA2 TARP mod: active

Results for COc1ccc(OC)c2sc(N(CCN3CCOCC3)C(=O)c3ccc(C(C)=O)cc3)nc12 ?
GluA2 TARP mod: inactive

How did O=C1/C(=C/c2ccccc2F)Oc2cc(O)ccc21 do in these assays?
GluA2 TARP mod: inactive

How did CC(C)CC(=O)Nc1sc(SCC(=O)NC2CC2)nc1-c1ccccc1 do in these assays?
GluA2 TARP mod: inactive; GIRK2 activator: inactive

What do the screens show for `CCCNC(=O)CCCCn1c(=O)c2ccccc2n(CC(=O)Nc2cccc(SC)c2)c1=O`?
GluA2 TARP mod: inactive; GIRK2 activator: inactive

Results for O=C(Cc1cc(-c2cc3ccccc3o2)on1)NCCCc1ccccc1 ?
GluA2 TARP mod: inactive; GIRK2 activator: inactive

How did COc1ccc(S(=O)(=O)NCC(O)(c2ccccc2)C(F)(F)F)cc1Cl (stereo not drawn) do in these assays?
GluA2 TARP mod: active; GIRK2 activator: inactive

What do the screens show for `O=C(c1ccco1)N1CCN(c2ncnc3c2nnn3-c2ccccc2)CC1`?
GluA2 TARP mod: inactive

How did COc1ccc2nc(-c3cccc(NC(=O)Nc4ccc(F)cc4)c3)cn2n1 do in these assays?
GluA2 TARP mod: active; GIRK2 activator: inactive

How did O=C(Cc1cccc2ccccc12)NCC1CCN(C(=O)COc2ccccc2)CC1 do in these assays?
GluA2 TARP mod: active; GIRK2 activator: inactive

How did Cc1ccc(N2C(=O)C3N=NN(CC(=O)Nc4cc(Cl)ccc4C)C3C2=O)cc1C (stereo not drawn) do in these assays?
GIRK2 activator: inactive

What do the screens show for `O=C(Nc1cccc(Cl)c1)Nc1cccc(-c2cnc3n2CCC3)c1`?
GluA2 TARP mod: inactive; GIRK2 activator: inactive

What do the screens show for `COc1cccc(C(=O)NNC(=O)c2cccn(Cc3ccc(Cl)c(Cl)c3)c2=O)c1`?
GluA2 TARP mod: inactive; GIRK2 activator: inactive

Results for Cc1nnsc1C(=O)N1CCC(CNC(=O)Nc2cccc(Cl)c2)CC1 ?
GluA2 TARP mod: active; GIRK2 activator: inactive

Results for COc1ccc2nc(-c3ccc(C)c(NS(=O)(=O)c4ccc(C(C)=O)cc4)c3)cn2n1 ?
GluA2 TARP mod: active; GIRK2 activator: inactive

How did COc1ccc(S(=O)(=O)CCCC(=O)Nc2nnc(-c3cc(C)nn3C)o2)cc1 do in these assays?
GIRK2 activator: inactive

Results for COc1ccc(-c2csc(NC(=O)Cc3ccc(SC)cc3)n2)c(OC)c1 ?
GluA2 TARP mod: inactive

Results for O=S(=O)(Nc1cc(Cl)ccc1O)c1cc(Cl)ccc1Cl ?
GluA2 TARP mod: active; GIRK2 activator: inactive

How did CCOc1ccc(CC(=O)Nc2nc3c(OC)cc([N+](=O)[O-])cc3s2)cc1 do in these assays?
GluA2 TARP mod: inactive

Results for O=C(c1ccco1)N1CCC(Cn2cccn2)CC1 ?
GluA2 TARP mod: inactive; GIRK2 activator: inactive

What do the screens show for `NC(=O)c1ccccc1NC(=O)c1ccc(=O)n(Cc2c(F)cccc2Cl)c1`?
GluA2 TARP mod: inactive; GIRK2 activator: inactive

How did CCc1nnc2c(=O)n(-c3cccc4ccccc34)ccn12 do in these assays?
GluA2 TARP mod: inactive; GIRK2 activator: inactive

How did Cc1cccc(CS(=O)(=O)NCC(C)(O)C2CC2)c1 (stereo not drawn) do in these assays?
GluA2 TARP mod: inactive; GIRK2 activator: inactive

Results for O=c1nc(SCc2cccc([N+](=O)[O-])c2)c2c(n1CCCO)CCC2 ?
GluA2 TARP mod: inactive; GIRK2 activator: inactive

What do the screens show for `O=C(Cc1cccs1)N1CCN(c2cc(N3CCCC3)ncn2)CC1`?
GluA2 TARP mod: active; GIRK2 activator: inactive

Results for O=C(Nc1ccc2ncsc2c1)c1ccc(S(=O)(=O)N2CCOCC2)cc1 ?
GluA2 TARP mod: inactive; GIRK2 activator: inactive

How did O=C(N1CCC(Cn2cccn2)CC1)C1(c2ccccc2)CCOCC1 do in these assays?
GluA2 TARP mod: active; GIRK2 activator: inactive

Results for CCc1ccc(NCc2cc3cc4c(cc3n(CC(=O)Nc3cc(C)ccc3C)c2=O)OCCO4)cc1 ?
GluA2 TARP mod: inactive; GIRK2 activator: inactive

Results for CCN(CC)S(=O)(=O)CCNC(=O)c1ccccc1 ?
GluA2 TARP mod: active

What do the screens show for `CC(C)Cn1c(-c2ccc([N+](=O)[O-])cc2)nc2c(c(=O)c3ccccc3n2C)c1=O`?
GluA2 TARP mod: active
